Data as given in ChEMBL document CHEMBL3988442, “University of Dundee, Small-Polar-MMV Screening Library” (2021).
Screen size: about 48,000 compounds; about 13,000 (27%) showed an effect of 50% or more. The list shows a part of the results.

Test system: Wolbachia pipientis
Assay: Anti-Wolbachia Cell-Based Screen
Type: functional
Set-up: scale not given: in the data most compounds retested in dose-response had high values
Conditions: 5 µM

| SMILES | Percent Effect [%] |
| --- | --- |
| CCOc1cccc2c1OCC(C(=O)NS(=O)(=O)c1ccc(C)s1)=C2 | -6.763 |
| CCNC(c1cccnc1)c1ccc(F)cc1F (stereo unspecified) | 101.5 |
| CN1CCCCC[C@@H]2[C@@H]1[C@H](c1ccccc1)CN2C(=O)c1ccccn1 | 114.6 |
| COc1ccc(CC(C)(O)CNC(=O)NCc2cccs2)cc1 (stereo unspecified) | -12.02 |
| CC1CCCCN1C1CN(c2ccnc(C(=O)NCc3ccco3)c2)C1 (stereo unspecified) | 0.5235 |
| O=C(COc1ccc(Cl)cc1)NCc1nncn1C1CC1 | -10.37 |
| Cc1cccc2c1cnn2CCCNC(=O)C(C)C | -3.766 |
| c1ccc(-c2noc(CCCN3CCCC3Cn3cncn3)n2)cc1 (stereo unspecified) | 100.9 |
| CCOC1COC2(CCN(Cc3cccc(C)n3)CC2)C1.O=C(O)C(F)(F)F (stereo unspecified) | 109.8 |
| CC(CN1CCOCC1)NC(=O)c1cccc2cn[nH]c12 (stereo unspecified) | 6.229 |
| CN(CCCc1cnn(C)c1)C(=O)C1COc2ccccc2C1 (stereo unspecified) | -12.29 |
| O=C(NC1CC(=O)N(C2Cc3ccccc3C2)C1)c1cnccn1 (stereo unspecified) | -14.57 |
| CCOCc1nc(N2CCOCC2)sc1C(=O)NCc1ccco1 | 132.8 |
| Cc1noc(C(C)N2CCC(c3nc4ccccc4[nH]3)CC2)n1 (stereo unspecified) | -1.749 |
| COCCN1CCCC(C)(c2cc(O)[nH]n2)C1 (stereo unspecified) | 85 |
| Cc1nc(N2CCCC2)nc(C)c1NC(=O)c1ccco1 | 8.53 |
| Cc1ccsc1CCNC(=O)CCC(=O)NC1CCCC1 | -4.731 |
| COc1ccc(-c2cn(CCSc3ncn[nH]3)nn2)cn1 | 4.594 |
| CC(=O)N1CCOC(c2cncc(CCC(N)=O)n2)C1 (stereo unspecified) | 132.1 |

| SMILES | Percent Effect [%] |
| --- | --- |
| c1ccc(O[C@H]2COCCN(Cc3cccc4c3OCO4)C2)cc1 | -7.306 |
| COc1ccc(Cc2cccc(C3CCN(C)CC3)n2)cc1 | -4.713 |
| COCC1CCN(C(=O)c2cccc(S(=O)(=O)NC3CCCC3)c2)C1 (stereo unspecified) | 8.028 |
| CN(C)[C@@H]1CO[C@H](CNC(=O)c2ccccc2)[C@H]1O | 9.178 |
| Cc1noc(C)c1NC(=O)N1CCC(NC(=O)OC(C)(C)C)CC1 | -9.132 |
| N#Cc1cc(Br)ccc1NC1CCN(CC(N)=O)CC1 | -6.071 |
| O=C(Cn1cccnc1=O)NCCc1ccc2c(c1)OCCO2 | 1.93 |
| COCC(=O)NCc1cccc(Br)c1 | -15.74 |
| COC1(CNS(=O)(=O)c2ccccc2Br)CCSC1 (stereo unspecified) | -11.32 |
| Cc1nc2c(c(NCC3Cc4ccccc4CN3C)n1)CCNCC2 (stereo unspecified) | -7.174 |
| Cc1cccc(C(C(=O)NCc2csc(-c3ncccn3)n2)N(C)C)c1 (stereo unspecified) | 2.9 |
| COc1ccc(C(CC(=O)O)NC(=O)c2cc(C)on2)cc1 (stereo unspecified) | 2.487 |
| CC(=O)c1c(F)cccc1NC1CCN(C(=O)CC(C)C)CC1 | -2.175 |
| Cc1noc([C@@H]2C[C@H]3OCC[C@H]3N(S(=O)(=O)c3ccccc3)C2)n1 | 116 |
| CCN1CCN(C)C(=O)C12CCN(Cc1cccc(C)c1)CC2.O=C(O)C(F)(F)F | -18 |
| Cc1cnn(C2CN(CC(O)COCc3ccc4c(c3)OCO4)C2)c1 (stereo unspecified) | -34.94 |
| CC(C)C(=O)N1CCC[C@]2(C(=O)N(C)C)CN(c3ccccn3)C[C@@H]2C1.O=C(O)C(F)(F)F | 109.6 |
| Nc1cc2c(nn1)CCN(C(=O)CCc1ccc3c(c1)OCO3)C2 | -16.52 |
| NC(=O)CN1CCN(c2ccnc3c(F)ccc(F)c23)CC1 | 3.08 |

| SMILES | Percent Effect [%] |
| --- | --- |
| N#CCc1ccc(OCC(=O)NS(=O)(=O)c2cccs2)cc1 | 5.016 |
| CCN1CCc2c(sc3c2C(=O)NC(/C=C/c2ccco2)N3)C1 (stereo unspecified) | 144 |
| CCN(Cc1cccc(Cl)c1)Cn1nc(C)c2c(C)onc2c1=O | 4.514 |
| CCN(C)Cc1cnc(S(=O)(=O)CC)n1CCOC | 2.274 |
| Nc1nccnc1C(=O)N1CCN(Cc2cccc3ccccc23)CC1 | -30.2 |
| O=S(=O)(CCN1CCOC(Cn2cncn2)C1)c1ccccc1 (stereo unspecified) | -0.6358 |
| CC(NC(=O)N(C)Cc1ccc2c(c1)OCCO2)c1nncn1C (stereo unspecified) | -31.29 |
| CSCC(CCO)Nc1cccc(C(F)(F)F)n1 (stereo unspecified) | -4.466 |
| CC1CN(C(=O)CN(Cc2ccco2)Cc2cccs2)CCO1 (stereo unspecified) | 127.8 |
| CC(C)N(C)Cc1nnc2n1CCN(CC1CC1)CC2.O=C(O)C(F)(F)F.O=C(O)C(F)(F)F | 9.045 |
| CC(C)CCN(C)C(=O)c1cc(CN2CCC(O)CC2)on1 | -4.489 |
| CCOCCCNC(=O)CN(c1ccc(F)c(F)c1)S(C)(=O)=O | 103.3 |
| CN(CCCOc1ccc(F)cc1)Cc1nc2c(cnn2C)c(=O)[nH]1 | -3.245 |
| O=c1ccc2c(n1Cc1ccncc1)CCN(C1CCOC1)CC2 (stereo unspecified) | 8.67 |
| Cc1cccc(CN2C(=O)CCC23CCN(Cc2nccn2C)CC3)n1 | 88.13 |
| COc1ccccc1C(C)Nc1ncc(C(N)=O)cc1Cl (stereo unspecified) | 2.47 |
| NC(=O)CN1CCC(NC(=O)COc2ccc(Cl)c(Cl)c2)CC1 | 99.17 |
| CNC(=O)Cn1nnc(-c2cc3ccccc3o2)n1 | -5.513 |
